Shown are actives, neighbours in structure and some others; about 18% of the full set was active somewhere.
DT40 TDP1 no CPT = qHTS for Inhibitors of human tyrosyl-DNA phosphodiesterase 1 (TDP1): qHTS in cells in absence of CPT. DT40 Tdp1-/- hTDP1 cells, no CPT, ATP luminescence, 48 h. AID 686978, 2013. hit rate 15% among 420,000. Potency, µM (series often up to 46.2 µM), inactives show at the top dose activity change, negative = growth inhibition, usual class: inhibitors; also: potency is read from the fitted curve at half-maximal effect; nearly all actives have a fitted effect of over 55% in size
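Growth of hTDP1-complemented DT40 Tdp1-knockout cells is measured by ATP luminescence after at least 48 hr compound exposure at 37 °C, with DMSO substituting for the 20 nM CPT used in the parallel screen.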
IL-1B inflam inh = qHTS for Inhibitors of Inflammasome Signaling: IL-1-beta AlphaLISA Primary Screen; THP-1 LPS/ATP IL-1B secretion, AlphaLISA, 16 h; hits give low values; hit rate 4.7% among 360,000; activity change, % at 57.5 µM; AID 743279, 2014; in the data active = activity change below about -50%; inconclusive = mostly about -30% to -49%
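Secreted IL-1B measured by AlphaLISA bead assay after 16 h compound exposure of THP-1 cells; compounds (final up to 57.5 uM) added 1 h before LPS (250 ng/mL) and ATP (1.25 mM) stimulation; lower signal means less secretion.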
RORgamma inh = qHTS for inhibitors of ROR gamma transcriptional activity; Potency, µM (series often up to 53.6 µM), for inactives: at the top dose activity change, negative = inhibition, actives largely listed as inhibitors; AID 2551, 2010; Drosophila S2 Gal4-RORgamma UAS-luciferase reporter, 20 h; hit rate 5.4% among 310,000; Nuclear receptor ROR-gamma (Mus musculus), P51450; also: potency is read from the fitted curve at half-maximal effect; nearly all actives have a fitted effect of over 60% in size
Target sequence (P51450 whole entry, looked up, the tested form may be a part): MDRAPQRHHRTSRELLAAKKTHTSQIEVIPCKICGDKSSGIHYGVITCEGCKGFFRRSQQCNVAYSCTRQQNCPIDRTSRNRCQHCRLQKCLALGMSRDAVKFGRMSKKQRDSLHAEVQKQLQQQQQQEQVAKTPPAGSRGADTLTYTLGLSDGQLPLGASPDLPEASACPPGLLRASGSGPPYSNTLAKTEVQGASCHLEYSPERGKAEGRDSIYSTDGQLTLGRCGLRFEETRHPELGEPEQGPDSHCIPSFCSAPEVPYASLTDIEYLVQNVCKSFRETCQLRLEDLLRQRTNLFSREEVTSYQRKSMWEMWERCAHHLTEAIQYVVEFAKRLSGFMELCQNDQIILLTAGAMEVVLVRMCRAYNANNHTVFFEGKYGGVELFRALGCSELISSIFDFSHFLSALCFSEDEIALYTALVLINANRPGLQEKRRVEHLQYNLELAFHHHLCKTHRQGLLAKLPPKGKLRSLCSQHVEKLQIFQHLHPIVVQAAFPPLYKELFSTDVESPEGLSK
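Drosophila S2 cells stably expressing Gal4-DBD/mouse RORγ fusion under metallothionein promoter plus UAS-luciferase; compound 1 h, then 700 uM CuSO4 induction for 20 h at ambient temperature; inhibition read as reduced luminescence.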
Gal4-VP16 FLuc = VP16 counterscreen qHTS for inhibitors of ROR gamma transcriptional activity | Drosophila S2 Gal4-VP16 UAS-luciferase, luminescence, 20 h | Potency, µM (titrated, usually from 53.6 µM), for inactives: at the highest dose activity, negative = inhibition, usual class: inhibitors | hit rate 3.5% among 310,000 | AID 2546, 2010;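 also: Gal4-VP16 expression switched on by copper sulfate through the metallothionein promoter; potency is read from the fitted curve at half-maximal effect; nearly all actives have a fitted effect of over 50% in size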
LDHA block = qHTS assay for inhibitors of human lactate dehydrogenase | L-lactate dehydrogenase A chain (Homo sapiens), P00338 | purified LDHA, NADH/diaphorase-resazurin fluorescence; hits give low values | activity change, % (values are at about 110 or 230 µM) | hit rate 0.15% among 480,000 | AID 1347041, 2019; in the data active = activity change below about -30%; inconclusive = mostly about -25% to -30%;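 also: plate controls were DMSO wells for no effect and wells without enzyme for full effect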
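Enzyme activity of human lactate dehydrogenase 5 (2 nM; 0.06 mM NADH, 0.2 mM pyruvate, 5 min, RT) is measured via a resazurin/diaphorase fluorescence readout of residual NADH.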
TDP1 cell CPT = qHTS for Inhibitors of human tyrosyl-DNA phosphodiesterase 1 (TDP1): qHTS in cells in presence of CPT; chicken DT40 Tdp1-/-;hTDP1 cells + 20 nM CPT, ATP luminescence, 48 h; Potency, µM (doses to about 46.2 µM), without a hit: at the highest dose activity change, negative = growth inhibition, most hits filed as inhibitors; hit rate 12% among 420,000; also: potency is read from the fitted curve at half-maximal effect; nearly all actives have a fitted effect of over 55% in size
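Cell growth measured by CellTiter-Glo luminescence after a minimum 48 h, 37 C compound exposure with 20 nM CPT in Tdp1-knockout DT40 cells stably expressing hTDP1, seeded 400/well; qHTS titration format.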
Active calls of the source: *; u = inconclusive; x = no result shown; [ ] = another dose, or the depositor's remark. Unless noted, calls follow the shape of the dose curve; as a rule, active = well fitted curve in the direction sought with a large enough effect; inconclusive = small, poorly fitted or top-dose-only effect, or another doubt; inactive = no such curve, though single readings can be large; an effect the other way counts as inactive or inconclusive. Unless noted, % is scaled to controls: 0 for no effect and ±100 for the full control effect.

SMILES	DT40 TDP1 no CPT	IL-1B inflam inh	RORgamma inh	Gal4-VP16 FLuc	LDHA block	TDP1 cell CPT
COc1ccc(S(=O)(=O)N2CCC(c3nnc(-c4ccccc4C)o3)CC2)c(OC)c1	6.51µM*	x	x	x	4.4	8.2µM*
CCc1ccc(C(=O)NNC(=O)OC)cc1	29.1µM*	6.4	4.9%	-2.5%	-5.0	u
COc1cc(/C=C/c2nc3cc(Cl)ccc3c(=O)n2-c2ccc(C)cc2C)cc(OC)c1OC	u	x	x	x	0.2	16.4µM*
CN(Cc1nc2ccccc2n1C(F)F)S(=O)(=O)c1c(F)cccc1F	x	x	x	x	-6.7	x
COc1ccc(/C=C/C=C2\N=C(SC)SC2=O)cc1	29.1µM*	-5.4	15.4%	-1.5%	-3.5	23.1µM*
COc1ccc(NS(=O)(=O)c2cccc(C(=O)NN=Cc3ccc(OC)cc3OC)c2)cc1	7.9%	-0.5	x	x	-4.8	5.8%
CCCCOC1(c2ccccc2)NC(=S)NN=C1c1ccccc1 (stereo unspecified)	x	x	10µM*	u	x	x
CCOc1ccc(/C=N/NC(=O)c2cc(-c3ccccc3)nc3ccccc23)cc1O	u	28.7	41.3%	-17.0%	-5.0	u
CC(=O)C1=C(C)NC(SCC(=O)c2ccc(F)cc2)=C(C#N)C1c1ccco1 (stereo unspecified)	u	-84.6*	17.1%	4.0%	8.7	u
Cn1c(SCC(=O)Nc2ccccc2C#N)nc2cc(-c3ccccc3)sc2c1=O	x	x	x	x	10.1	x
CCCOc1nc2ccccc2nc1C(C#N)C(=O)NCc1ccccc1 (stereo unspecified)	x	x	x	x	0.6	x
COc1ccc(-c2cn3nc(N4CCCC(C(=O)Nc5cccc(OC)c5)C4)sc3n2)cc1 (stereo unspecified)	23.1µM*	x	x	x	-0.4	20.6µM*
NC(=O)c1cccc(Nc2nc(C(N)CCc3ccccc3)cs2)n1 (stereo unspecified)	2.91µM*	0.0	x	x	-12.1	2.06µM*
CCCCCCC(=O)N(O)C1CC(=O)N(c2ccc(F)cc2)C1=O (stereo unspecified)	2.91µM*	-88.1*	u	u	-1.3	1.64µM*
CC(=O)c1cccc(-c2ccnc3c2CC(C(=O)NCc2ccco2)O3)c1 (stereo unspecified)	0.82µM*	52.6	x	x	-6.0	0.82µM*
COc1ccc(OCCN2CCC(C(=O)NC(c3ccc(F)cc3)c3ccc4ccccc4n3)CC2)cc1 (stereo unspecified)	18.4µM*	-50.1*	x	x	-3.2	29.1µM*
O=C(Nc1ccc2[nH]ccc2c1)c1csc(NC2CC2)n1	x	x	x	x	-8.9	x
O=C(Nc1ccc2c(c1)OCO2)c1cc(C2CCCCN2C(=O)c2ccc(Cl)cc2)on1 (stereo unspecified)	20.6µM*	-0.7	x	x	1.9	20.6µM*
Cn1nc(C(=O)NCCN2CCCCCC2)c2c1-c1ccccc1OC2	x	x	x	x	9.8	x
COC(=O)c1ccc(C2NC(c3ccc4c(c3)OCO4)=CC(c3ccccc3O)N2)cc1 (stereo unspecified)	6.31µM*	x	x	x	5.0	7.08µM*
CCCCCCCc1c(C#N)c(N)[nH]c(=S)c1C#N	-23.5%	-15.0	8.91µM*	-24.0%	-7.5	u
COc1cccc(NC(=O)CN(C)C(=O)CC2Sc3ccccc3NC2=O)c1 (stereo unspecified)	7.2%	3.9	x	x	-4.9	-4.9%
O=C1CCCCC1Sc1nnc(-c2ccc3c(c2)OCO3)o1 (stereo unspecified)	-15.2%	1.1	0.562µM*	0.891µM*	0.6	-23.3%
Cn1nnnc1SCc1nc2scc(-c3ccc(Cl)cc3)c2c(=O)[nH]1	-18.8%	u	-2.4%	-16.6%	-10.4	-26.4%
Cc1ccc(CN2CCSc3ccc(C(=O)NCCc4ccccc4)cc32)cc1	23.1µM*	x	x	x	-2.8	23.1µM*
SMILES	DT40 TDP1 no CPT	IL-1B inflam inh	RORgamma inh	Gal4-VP16 FLuc	LDHA block	TDP1 cell CPT
CCNc1ccc(Br)cc(C(=O)/C=C/c2c(Cl)cccc2Cl)c1=O	4.61µM*	-96.3*	10µM*	u	7.5	5.17µM*
O=C1CC(c2ccccc2)Sc2ccccc2N1 (stereo unspecified)	10.3µM*	0.0	12.2%	-2.8%	0.0	13µM*
CC(=O)Oc1ccc2ccccc2c1C(NC(=O)Cc1ccccc1)c1ccc(Cl)cc1 (stereo unspecified)	20.6µM*	-18.0	u	u	2.6	u
Nc1ccc(N=Cc2ccc(Cl)cc2Cl)cc1Cl	x	x	x	x	9.3	x
CC1Cc2cc(S(N)(=O)=O)ccc2N1CC(=O)Nc1ccc(Cl)cc1F (stereo unspecified)	x	x	x	x	-4.8	x
COc1ccc(-c2nc(SCC(=O)c3ccc(OC)c(Br)c3)n[nH]2)cc1	23.1µM*	x	x	x	2.5	u
Cc1cccc(-n2cc(-c3ccccc3)c3c(N4CCN(CCO)CC4)ncnc32)c1	x	x	x	x	-0.1	x
COc1ccc(-c2cc(COc3ccccc3)on2)cc1	u	-14.2	21.3%	24.0%	-7.7	0.8%
COc1cc(OC)cc(C(=O)NNC(=O)c2ccccn2)c1	6.51µM*	146.2	4.47µM*	5.62µM*	11.4	2.91µM*
COc1ccc(NC(=O)c2oc3ccccc3c2NC(=O)C2CC2)cc1	u	u	30.5%	-21.9%	-8.8	u
COc1ccc(NCc2cc3cc4c(cc3n(CC(=O)Nc3ccccc3)c2=O)OCO4)cc1	4.11µM*	x	x	x	30.9	5.17µM*
CSc1ncc(Cl)c(C(=O)Nc2ccc(S(=O)(=O)N3CCCCC3C)cc2)n1 (stereo unspecified)	x	x	x	x	0.0	x
COc1ccc2c(c1)CCCN2C(=O)c1cc2cc(Cl)ccc2nc1C	x	x	x	x	-0.1	x
CC(=O)c1ccccc1NC(=O)c1ccccc1-c1ccccc1	x	x	x	x	4.0	x
CC(C)(C)c1ccc(NC(=O)Nc2ccc(F)cc2)cc1	6.51µM*	u	59.4%	-18.5%	-4.8	5.17µM*
Cc1ccc(OCc2nc3ccccc3n2C(C)C(=O)Nc2c(C)cccc2C)cc1 (stereo unspecified)	18.4µM*	-20.8	x	x	1.0	u
NS(=O)(=O)c1ccc(CCNC(=O)c2ccc3c(c2)N(Cc2ccccc2)CCS3)cc1	-8.4%	22.4	-1.1%	1.0%	0.2	1.1%
Cc1ccc(-c2cc(C(=O)NC(C)C3CC3)c3ccccc3n2)o1 (stereo unspecified)	x	x	x	x	7.1	x
CCN(C(=O)Cn1nnc2sc(-c3ccccc3)cc2c1=O)c1cccc(C)c1	u	x	x	x	-3.6	16.4µM*
CC1(OC(=O)C2CCCC2)C(=O)C=C2C=C(c3ccsc3)N(CCCCO)C=C2C1=O (stereo unspecified)	-7.8%	-1.0	6.1%	5.5%	18.5	-16.3%
CC[C@H](C)[C@H](NC(=O)c1ccccc1)C(=O)O	x	x	x	x	-12.5	x
CC1CCN(c2cc(N)c(Cl)cc2[N+](=O)[O-])CC1	-21.6%	-78.2*	32.9%	15.7%	-0.3	-2.5%
COc1ccccc1N1CCN(C(=O)C2CCN(S(=O)(=O)c3ccccc3)CC2)CC1	-18.8%	9.3	7.2%	3.8%	3.3	-18.5%

Screening data deposited in PubChem by National Center for Advancing Translational Sciences (NCATS).
